In PubChem BioAssay (NCATS):
Results filed as inconclusive are left out. Activity calls are given as the source filed them. Calls come from the whole dose curve; as a rule, active = well fitted curve in the direction sought with a large enough effect; inconclusive = small, poorly fitted or top-dose-only effect, or another doubt; inactive = no such curve, though single readings can be large; an effect the other way counts as inactive or inconclusive.

How the values were obtained:
[1] = qHTS of pediatric cancer cell lines to identify multiple opportunities for drug repurposing: Primary screen for U-2 OS cells (AID 1347096); note: nearly all actives have a fitted effect of over 50% in size
Summary of the method: (§1)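 Cells (500-1,000/well) rested 5 h, then received compounds for 48 h; metabolically active cells were measured by CellTiter-Glo luminescence. Final concentrations spanned up to 46 µM (MIPE, 11-point) or 0.59 nM-46 µM (NPC, 8-point) in primary screens, 11-point in follow-ups.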

[2] = qHTS of pediatric cancer cell lines to identify multiple opportunities for drug repurposing: Primary screen for Saos-2 cells (AID 1347097); note: nearly all actives have a fitted effect of over 40% in size
Summary of the method: (§2)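 Plated cells (500-1,000 per well, growth media) were allowed to settle for 5 hours, treated with compound dilutions for 48 hours, then lysed with CellTiter-Glo for 15 min at room temperature before luminescence reading.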

[3] = qHTS of pediatric cancer cell lines to identify multiple opportunities for drug repurposing: Primary screen for SK-N-SH cells (AID 1347098);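 note: DMSO served as neutral control and bortezomib at 2.3 µM as positive control; nearly all actives have a fitted effect of over 65% in size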
Summary of the method: as §1

[4] = qHTS of pediatric cancer cell lines to identify multiple opportunities for drug repurposing: Primary screen for NB1643 cells (AID 1347099); note: nearly all actives have a fitted effect of over 50% in size
Summary of the method: as §2

[5] = qHTS of pediatric cancer cell lines to identify multiple opportunities for drug repurposing: Primary screen for LAN-5 cells (AID 1347100)
Summary of the method: as §1

[6] = qHTS of pediatric cancer cell lines to identify multiple opportunities for drug repurposing: Primary screen for BT-12 cells (AID 1347101); note: nearly all actives have a fitted effect of over 25% in size
Summary of the method: as §1

[7] = qHTS of pediatric cancer cell lines to identify multiple opportunities for drug repurposing: Primary screen for Rh18 cells (AID 1347102); note: nearly all actives have a fitted effect of over 65% in size
Summary of the method: as §1

[8] = qHTS of pediatric cancer cell lines to identify multiple opportunities for drug repurposing: Primary screen for OHS-50 cells (AID 1347103); note: nearly all actives have a fitted effect of over 40% in size
Summary of the method: as §1

[9] = qHTS of pediatric cancer cell lines to identify multiple opportunities for drug repurposing: Primary screen for RD cells (AID 1347104); note: nearly all actives have a fitted effect of over 55% in size
Summary of the method: as §2

[10] = qHTS of pediatric cancer cell lines to identify multiple opportunities for drug repurposing: Primary screen for MG 63 (6-TG R) cells (AID 1347105); note: nearly all actives have a fitted effect of over 50% in size
Summary of the method: as §2

Measured: Potency

COc1ccc(S(=O)(=O)N2c3ccc(Cl)cc3[C@@](O)(c3ccccc3Cl)[C@H]2C(=O)N2CCC[C@@H]2C(N)=O)cc1OC
inactive: all assays above

O=C(NCCc1c[nH]c2ccccc12)c1cccnc1
inactive: all assays above

CC(=O)NO
inactive: all assays above

O=C1C(O)=C(O)C(=O)C(O)=C1O
not listed: [10]
inactive: all other assays above

CC(=O)N[C@@H](CCC(=O)O)C(=O)O
inactive: all assays above

Clc1cccc(C(c2ccc3nc[nH]c3c2)n2ccnc2)c1 (stereo not given)
not listed: [10]
inactive: all other assays above

COc1cc(C)nc(-n2nc(C)cc2OC)n1
not listed: [10]
inactive: all other assays above

CCCCCCCCCCCCCCCCO
not listed: [10]
inactive: all other assays above

Cc1cccc(C)c1NC(=O)CN1CCCCCC1
inactive: all assays above

COc1ccc(CCN(C)CCCN2CCc3cc(OC)c(OC)cc3CC2=O)cc1OC
inactive: all assays above

O=S(=O)(O)c1ccc(O)cc1
inactive: all assays above

Nc1ccc(S(=O)(=O)NCc2ccccc2)cc1
not listed: [10]
inactive: all other assays above

Cc1ccc(S(=O)(=O)NC(=O)NC2CCCC2)cc1
inactive: all assays above

COc1cc(O)c(C(=O)c2ccccc2)cc1S(=O)(=O)O
not listed: [10]
inactive: all other assays above

CC(O)Cn1cnc2c1c(=O)n(C)c(=O)n2C (stereo not given)
not listed: [10]
inactive: all other assays above

CC(=C(CCOC(=O)C(C)C)SSC(CCOC(=O)C(C)C)=C(C)N(C=O)Cc1cnc(C)nc1N)N(C=O)Cc1cnc(C)nc1N
inactive: all assays above

CC(C)(C)NC[C@H](O)COc1nsnc1N1CCOCC1
inactive: all assays above

CCOc1ccccc1OCCN[C@H](C)Cc1ccc(OC)c(S(N)(=O)=O)c1
inactive: all assays above

CCCc1ncc(C[n+]2ccccc2C)c(N)n1
inactive: all assays above

NC(=S)N/N=C/c1cccnc1
not listed: [10]
inactive: all other assays above

NS(=O)(=O)Cc1noc2ccccc12
inactive: all assays above

N#CCC(=O)NN
inactive: all assays above

Cc1c[nH]c2ccccc12
not listed: [10]
inactive: all other assays above

COc1ccc(-c2cc(C(F)F)nn2-c2ccc(S(N)(=O)=O)cc2)cc1F
not listed: [10]
inactive: all other assays above
